From PubChem BioAssay (NCATS)
Values joined by “and” are separate entries in the source; they are usually repeats but may differ in a detail not shown here. Identical values can stand only once. Records with an inconclusive call do not appear. Active and inactive are the calls of the source. Unless noted, calls follow the shape of the dose curve; as a rule, active = well fitted curve in the direction sought with a large enough effect; inconclusive = small, poorly fitted or top-dose-only effect, or another doubt; inactive = no such curve, though single readings can be large; an effect the other way counts as inactive or inconclusive.

How the values were obtained:
[1] = qHTS assay for small molecule agonists of retinoid X receptor alpha signaling (AID 588544; calls by dose curve;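 as to activation: 0% = DMSO basal wells and 100% = reference agonist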); settings: HEK293T RXRa-UAS-bla, beta-lactamase reporter, 18 h; 530 nm emission
[2] = molecular target: Retinoic acid receptor RXR-alpha (Homo sapiens) (UniProt P19793); experiment: as above; settings: HEK293T RXRa-UAS-bla, beta-lactamase reporter, 18 h; series mostly up to 76.7 µM
Retinoic acid receptor RXR-alpha (Homo sapiens), sequence (P19793 whole entry, looked up): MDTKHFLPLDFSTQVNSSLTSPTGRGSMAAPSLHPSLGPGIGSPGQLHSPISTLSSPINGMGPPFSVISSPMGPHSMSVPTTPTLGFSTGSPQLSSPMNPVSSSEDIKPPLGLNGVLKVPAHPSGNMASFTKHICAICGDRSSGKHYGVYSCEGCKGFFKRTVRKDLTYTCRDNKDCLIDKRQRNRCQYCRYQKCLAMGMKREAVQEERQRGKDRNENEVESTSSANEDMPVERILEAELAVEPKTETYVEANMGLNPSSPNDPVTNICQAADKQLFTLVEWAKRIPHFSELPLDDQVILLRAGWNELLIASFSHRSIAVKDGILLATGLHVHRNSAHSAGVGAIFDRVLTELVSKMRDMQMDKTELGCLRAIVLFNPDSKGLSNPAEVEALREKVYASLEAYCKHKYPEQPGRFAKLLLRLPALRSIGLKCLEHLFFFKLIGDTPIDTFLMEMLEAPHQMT

[3] = molecular target: Thyroid hormone receptor beta (Homo sapiens) (UniProt P10828); experiment: qHTS assay for small molecule agonists of thyroid hormone receptor beta signaling (AID 588545; calls by dose curve;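 also: 0% = DMSO only and 100% = 10 nM T3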); settings: TR-UAS-bla GripTite HEK 293, beta-lactamase ratio, agonist mode, 18 h; series mostly up to 76.7 µM
Thyroid hormone receptor beta (Homo sapiens), sequence (P10828 whole entry, looked up): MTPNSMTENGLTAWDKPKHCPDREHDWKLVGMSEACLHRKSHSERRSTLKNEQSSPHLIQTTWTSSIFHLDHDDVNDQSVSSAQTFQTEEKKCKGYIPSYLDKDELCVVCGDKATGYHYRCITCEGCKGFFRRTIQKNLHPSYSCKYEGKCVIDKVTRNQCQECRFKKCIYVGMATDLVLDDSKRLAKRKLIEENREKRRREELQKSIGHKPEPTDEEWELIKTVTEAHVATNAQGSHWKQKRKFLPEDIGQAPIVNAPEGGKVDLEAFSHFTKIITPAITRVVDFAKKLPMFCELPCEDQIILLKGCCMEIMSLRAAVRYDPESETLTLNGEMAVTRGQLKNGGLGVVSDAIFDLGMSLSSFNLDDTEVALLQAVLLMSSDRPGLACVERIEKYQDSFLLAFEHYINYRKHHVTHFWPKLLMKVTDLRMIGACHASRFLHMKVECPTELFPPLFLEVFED
Procedure, shortened: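 Efficacy and EC50 values derive from Hill fits of qHTS titration data, normalized to 10 nM T3 and DMSO-only wells. HEK 293 reporter cells were stimulated for 18 hrs at 37 C, with beta-lactamase activity measured by CCF4 fluorescence.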

[4] = qHTS assay for small molecule antagonists of retinoid X receptor alpha signaling (AID 588546; active = well fitted inhibition curve with a large enough effect in the signal ratio, with a control signal flat, not every such curve was filed as active; the % refers to the signal ratio;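 also: cells stimulated with 9-cis-retinoic acid as agonist; % is scaled to controls: 0 for no effect and ±100 for the full control effect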); settings: HEK293T RXRa-UAS-bla, beta-lactamase ratio, antagonist mode; measured here: W530 green channel, cytotoxicity proxy
Procedure, shortened: (§1)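 Beta-lactamase reporter inhibition, read as CCF4 fluorescence ratio (ex 405, em 460/530 nm) after 2 h at RT. HEK293T UAS-bla cells, 2500/well, were stimulated with 9-cis-RA at 500 or 100 nM final alongside test compound for 18 h at 37 C.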

[5] = molecular target: Thyroid hormone receptor beta (Homo sapiens) (UniProt P10828); experiment: qHTS assay for small molecule antagonists of thyroid hormone receptor beta signaling (AID 588547; active = well fitted inhibition curve with a large enough effect in the signal ratio, with a control signal flat, not every such curve was filed as active; the % refers to the signal ratio;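 also: cells stimulated with 0.4 nM T3 agonist during compound exposure; % is scaled to controls: 0 for no effect and ±100 for the full control effect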); settings: TR-UAS-bla HEK293, beta-lactamase ratio, antagonist mode, 18 h
Procedure, shortened: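 Inhibition of T3-driven (0.4nM final) beta-lactamase reporter activity was measured over 0.59 nM to 92 uM compound after 18 h at 37 C. The cells were GripTite HEK293 TR-UAS-bla in charcoal/dextran-stripped serum, with CCF4 ratio read-out and IC50 from Hill fits.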

[6] = qHTS assay for small molecule activators of the p53 signaling pathway (AID 651743; active = well fitted activation curve with a large enough effect in the signal ratio, not every such curve was filed as active; the % refers to the signal ratio; also: % of control where 0% means no effect); settings: HCT-116 p53RE-bla, beta-lactamase FRET ratio, 16 h; activation: stronger effect = higher value
Procedure, shortened: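 After 16 hours compound treatment at 37 C, HCT-116 cells stably expressing p53RE-driven beta-lactamase were loaded with LiveBLAzer B/G FRET substrate for 2 hours at room temperature. Fluorescence intensity served as the p53 activation read-out.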

[7] = qHTS assay for environmental chemicals that activate the Aryl hydrocarbon Receptor (AhR) signaling pathway (AID 651777); settings: 1A2-DRE human hepatoma cells, luciferase, 24 h; activation: stronger effect = higher value; also: % of control where 0% means no effect; nearly all actives have a fitted effect of over 15% in size
Procedure, shortened: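 Luminescence (One-Glo, 30 min, room temperature) reports AhR-driven luciferase in stably transfected human hepatoma cells bearing DRE and CYP1A2 promoter. Cells (1,200/well) were treated with compound for 24 hr at 37 C in qHTS format.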

[8] = molecular target: Peroxisome proliferator-activated receptor alpha (Homo sapiens) (UniProt Q07869); experiment: qHTS assay for small molecule agonists of the peroxisome proliferator-activated receptor alpha (PPARalpha) signaling pathway (AID 651778); settings: PathHunter PPARalpha complementation, chemiluminescence, 6 h; max response: stronger effect = higher value; also: % of control where 0% means no effect
Peroxisome proliferator-activated receptor alpha (Homo sapiens), sequence (Q07869 whole entry, looked up): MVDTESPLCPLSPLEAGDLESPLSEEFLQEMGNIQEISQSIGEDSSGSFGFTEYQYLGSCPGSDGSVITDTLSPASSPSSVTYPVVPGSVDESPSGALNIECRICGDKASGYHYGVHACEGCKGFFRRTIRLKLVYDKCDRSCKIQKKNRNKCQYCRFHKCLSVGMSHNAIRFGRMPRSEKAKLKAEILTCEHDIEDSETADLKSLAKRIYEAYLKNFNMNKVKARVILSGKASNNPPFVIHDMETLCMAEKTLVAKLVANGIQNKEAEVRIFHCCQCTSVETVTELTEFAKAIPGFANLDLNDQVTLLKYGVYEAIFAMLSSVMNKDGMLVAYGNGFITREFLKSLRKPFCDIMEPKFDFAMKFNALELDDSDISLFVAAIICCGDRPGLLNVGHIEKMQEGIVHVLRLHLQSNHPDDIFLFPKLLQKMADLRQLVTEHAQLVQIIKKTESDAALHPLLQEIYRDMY
Procedure, shortened: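 Chemiluminescence from complemented enzyme reported PPARalpha activation in cells after 6 hr of compound treatment at 37 C. The detection reagent was incubated for 60 min at room temperature, and compounds were scored as agonists.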

[9] = qHTS assay for small molecule agonists of the antioxidant response element (ARE) signaling pathway measured by Nrf2-dependant transcriptional activity - cell viability counter screen (AID 720653; active = well fitted curve in the direction sought with a large enough effect in the repeat runs; an effect the other way counts as inactive or inconclusive; also: % is scaled to controls: 0 for no effect and ±100 for the full control effect); settings: ARE-bla HepG2 viability, CellTiter-Glo ATP luminescence, 16 h; max response: stronger effect = lower value
Procedure, shortened: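 Cytotoxicity counter screen: intracellular ATP quantified by CellTiter-Glo luminescence in the same ARE-bla HepG2 plates, after 16 h compound exposure and a 2 h beta-lactamase substrate step.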

[10] = qHTS assay for cell viability of HEK293 cells (AID 743288); settings: ATP luminescence (CellTiter-Glo), 18 h; max response: stronger effect = lower value; also: % is scaled to controls: 0 for no effect and ±100 for the full control effect; nearly all actives have a fitted effect of over 50% in size
Procedure, shortened: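 ATP luminescence (CellTiter-Glo) reports metabolically competent cell number after parental HEK293 cells, 2,000/well, were treated with DMSO-dissolved compounds for 18 h at 37 C; reagent incubation 30 min, room temperature.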

[11] = qHTS assay for cell viability of the p53RE-bla HCT-116 cell line (AID 743292); settings: p53RE-bla HCT-116 viability, ATP luminescence, 16 h; series mostly up to 95 µM; also: % is scaled to controls: 0 for no effect and ±100 for the full control effect; nearly all actives have a fitted effect of over 55% in size
Procedure, shortened: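 ATP-based luminescent viability (CellTiter-Glo, 30 min RT) after 16 h compound treatment at 37 C of p53RE-bla HCT-116 cells, seeded at 4,000 cells/well and rested 5 h before dosing.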

[12] = molecular target: Nuclear receptor subfamily 1 group I member 2 (Rattus norvegicus) (UniProt Q9R1A7); experiment: qHTS assay for small molecule activators of the rat pregnane X receptor (rPXR) signaling pathway (AID 651751; call rule not given here; also: 0% is about no effect); settings: rPXR reporter cells, luciferase (One-Glo), 24 h
Nuclear receptor subfamily 1 group I member 2 (Rattus norvegicus), sequence (Q9R1A7 whole entry, looked up): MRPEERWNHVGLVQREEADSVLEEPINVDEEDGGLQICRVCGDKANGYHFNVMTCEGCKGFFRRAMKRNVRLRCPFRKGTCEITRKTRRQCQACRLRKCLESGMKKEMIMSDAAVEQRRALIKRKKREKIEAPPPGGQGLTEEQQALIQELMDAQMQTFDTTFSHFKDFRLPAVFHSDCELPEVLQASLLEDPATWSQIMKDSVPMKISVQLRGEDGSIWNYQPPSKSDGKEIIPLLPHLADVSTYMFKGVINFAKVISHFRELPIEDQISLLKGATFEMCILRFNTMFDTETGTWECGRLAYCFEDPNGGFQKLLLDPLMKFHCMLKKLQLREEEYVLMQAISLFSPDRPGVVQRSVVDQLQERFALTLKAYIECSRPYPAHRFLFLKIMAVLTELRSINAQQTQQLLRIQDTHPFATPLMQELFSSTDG

[13] = qHTS assay for small molecule antagonists of peroxisome proliferator-activated receptor delta signaling (AID 588535; active = well fitted inhibition curve with a large enough effect in the signal ratio, with a control signal flat, not every such curve was filed as active; the % refers to the signal ratio; also: potency is read from the fitted curve at half-maximal effect;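 as to max response: cells co-treated with a PPAR-delta agonist as stimulator during compound exposure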); settings: HEK293T PPARd-UAS-bla, beta-lactamase FRET ratio, 18 h; 460 nm channel
Procedure, shortened: (§2)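 Titrations were run on PPAR-delta-UAS-bla HEK293T cells in charcoal/dextran-stripped serum, incubated 18 h at 37 C. CCF4 fluorescence (460/530 nm) after 2 h RT; Hill equation yields IC50 and maximal response.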

[14] = molecular target: Peroxisome proliferator-activated receptor delta (Homo sapiens) (UniProt Q03181); experiment: as above; settings: HEK293T PPARd-UAS-bla, beta-lactamase FRET ratio, 18 h; series mostly up to 76.7 µM
Peroxisome proliferator-activated receptor delta (Homo sapiens), sequence (Q03181 whole entry, looked up): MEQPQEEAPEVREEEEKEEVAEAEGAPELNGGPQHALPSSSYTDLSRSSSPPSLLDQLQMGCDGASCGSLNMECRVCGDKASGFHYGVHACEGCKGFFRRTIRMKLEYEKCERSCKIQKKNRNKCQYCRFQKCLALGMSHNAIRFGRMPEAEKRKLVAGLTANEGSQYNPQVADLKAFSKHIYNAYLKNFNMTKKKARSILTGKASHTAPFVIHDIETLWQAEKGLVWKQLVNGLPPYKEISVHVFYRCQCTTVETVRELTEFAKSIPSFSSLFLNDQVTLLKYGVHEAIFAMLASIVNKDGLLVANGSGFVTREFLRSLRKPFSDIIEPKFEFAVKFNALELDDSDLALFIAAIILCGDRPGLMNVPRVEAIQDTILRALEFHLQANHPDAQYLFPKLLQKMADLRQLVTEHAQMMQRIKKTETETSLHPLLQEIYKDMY
Procedure, shortened: as §2

[15] = molecular target: Vitamin D3 receptor (Homo sapiens) (UniProt P11473); experiment: qHTS assay for small molecule agonists of vitamin D receptor signaling (AID 588543; calls by dose curve;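 also: 0% = DMSO basal and 100% = reference agonist control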); settings: HEK293T VDR-UAS-bla, beta-lactamase ratio, 16 h; series mostly up to 76.8 µM
Vitamin D3 receptor (Homo sapiens), sequence (P11473 whole entry, looked up): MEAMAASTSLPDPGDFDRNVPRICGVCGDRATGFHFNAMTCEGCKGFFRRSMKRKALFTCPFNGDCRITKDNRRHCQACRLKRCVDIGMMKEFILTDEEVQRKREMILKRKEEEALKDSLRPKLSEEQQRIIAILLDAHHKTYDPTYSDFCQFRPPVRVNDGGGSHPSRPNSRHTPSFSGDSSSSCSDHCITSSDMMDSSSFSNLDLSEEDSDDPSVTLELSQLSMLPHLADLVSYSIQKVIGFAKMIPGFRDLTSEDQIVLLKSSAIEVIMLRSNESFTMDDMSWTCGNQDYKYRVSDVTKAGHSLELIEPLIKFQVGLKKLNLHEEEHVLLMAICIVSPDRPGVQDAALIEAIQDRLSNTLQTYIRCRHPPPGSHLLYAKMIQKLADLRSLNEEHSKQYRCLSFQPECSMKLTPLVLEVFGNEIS
Procedure, shortened: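 β-lactamase reporter, VDR-UAS-bla HEK293T, agonist mode. Cells plated 5 h at 37 °C, compound titration 16 h at 37 °C, CCF4 dye 2 h RT, ratio 460/530 nm. Hill fit → EC50, efficacy vs 50 nM 1α,25-(OH)2D3.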

[16] = qHTS assay for small molecule activators of the nuclear factor-kappa B (NF-kB) signaling pathway (AID 651749; active = well fitted activation curve with a large enough effect in the signal ratio; the % refers to the signal ratio; also: % of control where 0% means no effect); settings: NF-kB-bla ME-180 cells, beta-lactamase FRET ratio, 16 h; activation: stronger effect = higher value
Procedure, shortened: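 Activation measured after 16 hr compound treatment at 37C, 5% CO2, of 2,000 ME-180 cells/well stably expressing an NF-kB response element–driven beta-lactamase reporter, via FRET-disruption fluorescence.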

[17] = qHTS assay for small molecule agonists of the antioxidant response element (ARE) signaling pathway measured by Nrf2-dependant transcriptional activity (AID 720636; active = well fitted curve in the direction sought with a large enough effect in the repeat runs; an effect the other way counts as inactive or inconclusive; also: % of control where 0% means no effect); settings: ARE-luc HepG2, Nrf2 luciferase reporter, 16 h; series mostly up to 92.4 µM
Procedure, shortened: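 Nrf2-dependent transcription read as ONE-Glo luciferase signal from ARE-luc HepG2 reporter cells after 16 hr compound treatment at 37 C, 5% CO2, in assay medium with 1% dialyzed FBS.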

[18] = qHTS assay for small molecule activators of the human pregnane X receptor (PXR) signaling pathway (AID 720659; call rule not given here; also: 0% is about no effect); settings: DPX-2 HepG2 CYP3A4-luciferase, 24 h; series mostly up to 92.3 µM
[19] = molecular target: Vitamin D3 receptor (Homo sapiens) (UniProt P11473); experiment: qHTS assay for small molecule antagonists of vitamin D receptor signaling (AID 588541; calls by dose curve); settings: HEK293T VDR-UAS-bla, beta-lactamase ratio, antagonist mode; series mostly up to 76.7 µM
Procedure, shortened: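 Antagonist-mode beta-lactamase reporter assay: HEK293T VDR-UAS-bla cells were exposed to titrated compound alongside 1-alpha,25-dihydroxyvitamin D3 at 3 nM final for 16 h. Values were normalized to the 50 nM agonist control and DMSO basal, with IC50 and efficacy from Hill equation fits.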

[20] = molecular target: Retinoic acid receptor RXR-alpha (Homo sapiens) (UniProt P19793); experiment: qHTS assay for small molecule antagonists of retinoid X receptor alpha signaling (AID 588546); settings: HEK293T RXRa-UAS-bla, beta-lactamase ratio, antagonist mode;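 also: cells stimulated with 9-cis-retinoic acid as agonist; % is scaled to controls: 0 for no effect and ±100 for the full control effect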
Procedure, shortened: as §1

| Structure (SMILES) | max response [1] | Potency [2] | Potency [3] | max response [4] | activity change % (negative = inhibition) [5] | activation [6] | activation [7] | max response [8] | max response [9] | max response [10] | Potency [11] | max response [12] | max response [13] | Potency [14] | outcome [15] | activation [16] | Potency [17] | outcome [18] | Potency [19] | max response [20] |
| --- | --- | --- | --- | --- | --- | --- | --- | --- | --- | --- | --- | --- | --- | --- | --- | --- | --- | --- | --- | --- |
| c1ccc2cc3ccccc3cc2c1 | -12.9% | inactive | inactive | 21.2% | -13.8% (inactive) | 7.64% (inactive) | 1.49% (inactive) | -0.274% (inactive) | -8% (inactive) | -2.63% (inactive) | inactive | 4.65% (inactive) |  |  |  |  |  |  |  |  |
| O=C(O)CN(CCCN(CC(=O)O)CC(=O)O)CC(=O)O | -16.9% | inactive | inactive |  |  |  | 0.0297% (inactive) | 0.851% (inactive) | -7.74% (inactive) | -11% (inactive) | inactive | -5.79% (inactive) | -69.3% | 14.1 µM (active) | inactive | 0.672% (inactive) | inactive | inactive |  |  |
| FC(F)(F)c1ccc(Cl)c(Cl)c1 | -13.8% | inactive | inactive | 5.97% | 7.4% (inactive) | -5.24% (inactive) | 3.72% (inactive) | 0.167% (inactive) | -4.28% (inactive) | -13.4% (inactive) | inactive | -0.267% (inactive) | 40.3% | inactive | inactive | -0.0768% (inactive) | inactive | inactive | inactive | -9.01% (inactive) |
| Nc1ccc(N)c2c1C(=O)c1c(N)ccc(N)c1C2=O | -9.83% | inactive | inactive |  | 20.4% (inactive) |  | 12.2% (inactive) | 7.09% (inactive) | -2.4% (inactive) | -28.2% (inactive) | inactive | -7.59% (inactive) |  |  | inactive | 7.06% (inactive) |  | inactive |  |  |
| CCCCOC(=O)[C@@H](C)Oc1ccc(Oc2ccc(C(F)(F)F)cn2)cc1 | -3.89% and -1% | inactive | inactive | -5.61% and -1.04% | 6.28% (inactive) and 7.31% (inactive) | -5.64% (inactive) and -5.4% (inactive) | -0.836% (inactive) and 0.498% (inactive) | -0.0053% (inactive) and -0.638% (inactive) | -10.9% (inactive) and -13.9% (inactive) | -10% (inactive) and -13.5% (inactive) | inactive | -5.37% (inactive) and -2.58% (inactive) | 35.2% and 48.6% | inactive | inactive | -0.296% (inactive) and -2.63% (inactive) | inactive |  | inactive | 9.28% (inactive) and -16% (inactive) |
| c1ccc(B(c2ccccc2)c2ccccc2)cc1 | 7.43% | inactive | inactive | 3.4% |  | -0.854% (inactive) | 1.54% (inactive) | -0.443% (inactive) | -1.71% (inactive) | -15.9% (inactive) |  | 1.02% (inactive) | -3.44% | inactive | inactive | -3.07% (inactive) | inactive |  | inactive | -24.3% (inactive) |
